The values below come from PubChem BioAssay.

“And” between values parts separate entries of the source, which are not always exact repeats. Equal values may be shown once. The source made the active and inactive calls. Unless noted, the rule behind the calls is not given here.

The nature of test [1]: liver-stage malaria parasite load reduction – cell-based, known kinase inhibitor set, luminescence, hepatoma host viability (AID 624392).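 Note: infected cells incubated roughly two days before readout.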 As to conditions: Plasmodium liver stage in hepatoma cells, luciferase luminescence, concentration not given here; liver cell % of control: measured here: host liver cell viability; parasite % of control: stronger effect = lower value.
A short description of test [2]: altered dexamethasone sensitivity, NF-kB reporter, cell-based, luciferase, IL-1B stimulus (AID 624486).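 For percent of negative control (+Dex): 100% = mean signal of vehicle control wells on the plate.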 As to conditions: IL-1B + dexamethasone, luminescence; percent of negative control (+Dex): actives lie on both sides, concentration not given here; z-score: measured here: IL-1B alone, no Dex.
Test [3] is described as follows: C. elegans survival during P. aeruginosa infection – whole organism (AID 651566).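 Note: tested at 14 µM; sign flipped so higher z means a lower ratio.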 As to conditions: C. elegans killed by P. aeruginosa, survival ratio.
Test [4] is described as follows: pro-inflammatory signaling induction in mouse macrophages – cell-based, murine, luminescence (AID 652131). The following applies: murine macrophage pro-inflammatory reporter, stronger effect = higher value.
The target in test [5] is Cellular tumor antigen p53 (Homo sapiens) (UniProt P04637). Briefly: GFP-p53 level modulators in HPV16+ cells – imaging, known kinase inhibitor set, EGFP/DsRed ratio (AID 1053116).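 Note: cells exposed to compounds for 24 h at 37 °C before reading.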 As to conditions: GFP-p53 stability, stronger effect = higher value; EGFP object count: measured here: GFP-p53 positive objects count.
Chain of Cellular tumor antigen p53 (Homo sapiens) (P04637 whole entry, looked up): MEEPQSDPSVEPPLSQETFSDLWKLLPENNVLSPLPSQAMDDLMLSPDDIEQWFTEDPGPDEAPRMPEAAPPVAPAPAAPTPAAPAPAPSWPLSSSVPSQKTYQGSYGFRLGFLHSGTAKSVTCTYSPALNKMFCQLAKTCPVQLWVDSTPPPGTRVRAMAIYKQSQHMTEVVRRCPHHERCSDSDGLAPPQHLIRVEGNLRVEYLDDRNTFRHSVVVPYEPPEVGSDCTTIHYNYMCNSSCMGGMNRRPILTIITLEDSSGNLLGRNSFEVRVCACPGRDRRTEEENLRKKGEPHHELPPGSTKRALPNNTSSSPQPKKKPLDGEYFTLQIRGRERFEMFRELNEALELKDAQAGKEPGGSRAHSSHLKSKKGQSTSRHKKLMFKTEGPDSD
The nature of test [6]: inducers of IRF3 signaling, differentiated THP-1 – cell-based, PMA-stimulated THP-1, luminescence (AID 1053176). As to conditions: PMA-differentiated THP-1, IRF3 reporter luminescence; stronger effect = higher value.
Test [7] in a line: MELAS cybrid and Rieske KO viability enhancers – cell-based, MELAS cybrids, Rieske KO mouse fibroblasts, CellTiter-Glo, primary screen (AID 1508586;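 active = mean z-score across replicates of 1.96 or higher in either the MELAS or the Rieske mutant cell line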;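 note: z relative to plate mean and SD of compound and empty wells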). The following applies: low glucose.
Setting [8] is: MELAS cybrid survival, CellTiter-Glo 48 h, stronger effect = higher value.
Where [9] appears, read: Rieske KO mouse fibroblast survival, CellTiter-Glo 72 h.

In test [1], `NS(=O)(=O)c1ccc(N=Nc2c(O)[nH]c3ccc(C(=O)NCCCn4ccnc4)cc23)cc1` returned a liver cell % of control of 94%. Also, the parasite % of control in test [1] was 116% (inactive). Also, the percent of negative control (+Dex) in test [2] is 83% (inactive). Moreover, the z-score in test [2] is -0.125; in test [3], 0.195 (inactive); in test [4] it was 0.038 (inactive); in test [7] (setting [8]) it was -0.0137 (inactive); in test [7] (setting [9]), -0.000813. Moreover, the EGFP object count in test [5] came out at 6. For the same compound, the EGFP/DsRed ratio in test [5] was 0.239 (inactive). The fraction signal in test [6] is -0.0065 (inactive).
As to `NS(=O)(=O)c1ccc(N=Nc2c(=O)[nH]c3ccc4[nH]cccc4c23)cc1`, the liver cell % of control in test [1] came out at 108%. The parasite % of control in test [1] was 91% (inactive). In addition, the percent of negative control (+Dex) in test [2] was 144% (active). For the same compound, the z-score in test [2] is 1.98; in test [3] it was 1.48 (inactive); in test [4], -1.63 (inactive); in test [7] (setting [8]), 2.43 (active); in test [7] (setting [9]), 0.199. Moreover, in test [5], the EGFP object count turned out to be 1.5. In addition, the EGFP/DsRed ratio in test [5] was 0.0128 (inactive). In addition, the fraction signal in test [6] was -0.0065 (inactive).
The compound `CC1=C(C(=O)Nc2ccc3[nH]ncc3c2)C(c2ccc(Cl)c(Cl)c2)CC(=O)N1` (centres undefined) yielded a liver cell % of control in test [1] of 100%. Also, in test [1], the parasite % of control was 160% (inactive). Also, the percent of negative control (+Dex) in test [2] is 83.5% (inactive). Besides, the z-score in test [2] was -1.08; in test [3], -0.52 (inactive); in test [4] it was -0.714 (inactive); in test [7] (setting [8]), -0.00134 (inactive); in test [7] (setting [9]) it was -0.0171. Besides, the EGFP object count in test [5] was 2. Further, the EGFP/DsRed ratio in test [5] was 0.0149 (inactive). Further, the fraction signal in test [6] was -0.0025 (inactive).
Compound `CCn1c(-c2nonc2N)nc2c(C#CC(C)(C)O)ncc(OC[C@@H]3CCCN3)c21` returned a liver cell % of control in test [1] of 81.5%. Further, the parasite % of control in test [1] is 41.7% (inactive). In addition, the percent of negative control (+Dex) in test [2] was 104% (inactive). The z-score in test [2] was -0.32; in test [3], -0.14 (inactive); in test [4], 5.3 (inactive); in test [7] (setting [8]), -0.59 (inactive); in test [7] (setting [9]) it was -0.205. Also, in test [5], the EGFP object count turned out to be 11.5. In test [5], the EGFP/DsRed ratio was 0.291 (inactive). Besides, the fraction signal in test [6] is 0.0025 (inactive).
Regarding `NS(=O)(=O)c1ccc(N=Cc2c(O)[nH]c3ccc4ncsc4c23)cc1`, the liver cell % of control in test [1] was 60.5% and 61.1%. The parasite % of control in test [1] is 165% (inactive) and 378% (inactive). Besides, the percent of negative control (+Dex) in test [2] was 112% (inactive) and 98.5% (inactive). Besides, the z-score in test [2] was 0.655 and 0.01; in test [3], 0.515 (inactive) and 0.145 (inactive); in test [4], -1.62 (inactive) and -1.7 (inactive); in test [7] (setting [8]) it was -0.336 (inactive) and 1.1 (inactive); in test [7] (setting [9]), 0.0286 and -0.139. In test [5], the EGFP object count is 2.5 and 4. Also, the EGFP/DsRed ratio in test [5] was 0.0629 (inactive) and 0.096 (inactive). Also, in test [6], the fraction signal was -0.009 (inactive) and 0.0005 (inactive).
`CNC(=O)c1cncc(/C=C/c2c(Cl)cccc2Cl)c1`: the liver cell % of control in test [1] was 138%. For the same compound, the parasite % of control in test [1] is 48.1% (inactive). For the same compound, the percent of negative control (+Dex) in test [2] is 92% (inactive). The z-score in test [2] was 0.3; in test [3] it was 0.1 (inactive); in test [4] it was 0.203 (inactive); in test [7] (setting [8]), 0.726 (inactive); in test [7] (setting [9]), 0.293. The EGFP object count in test [5] was found to be 5.5. Moreover, in test [5], the EGFP/DsRed ratio is 0.562 (inactive). Besides, the fraction signal in test [6] is -0.0025 (inactive).
Regarding `COc1cc2ncn(-c3cc(OCc4cccs4)c(C(N)=O)s3)c2cc1OC`, the liver cell % of control in test [1] is 107%. Also, the parasite % of control in test [1] was 69% (inactive). The percent of negative control (+Dex) in test [2] was 111% (inactive). The z-score in test [2] is 0.28; in test [3], -0.19 (inactive); in test [4], -0.264 (inactive); in test [7] (setting [8]) it was -0.262 (inactive); in test [7] (setting [9]) it was -0.175. Also, the EGFP object count in test [5] came out at 3.5. Further, the EGFP/DsRed ratio in test [5] is 0.163 (inactive). Moreover, in test [6], the fraction signal was -0.0075 (inactive).
`Nc1nc(-c2ccccn2)c(-c2ccc3ncccc3n2)s1` had a liver cell % of control in test [1] of 94.7%. For the same compound, in test [1], the parasite % of control was 101% (inactive). Besides, the percent of negative control (+Dex) in test [2] was 81.5% (inactive). In addition, the z-score is -0.74 in test [2]; 0.265 (inactive) in test [3]; 4.39 (inactive) in test [4]; -0.0333 (inactive) in test [7] (setting [8]); -0.22 in test [7] (setting [9]). Also, the EGFP object count in test [5] came out at 4. The EGFP/DsRed ratio in test [5] was 0.114 (inactive). For the same compound, the fraction signal in test [6] was -0.01 (inactive).
Compound `Fc1ccc(-c2c(-c3ccncc3)nc3n2CCS3)cc1` came in with a liver cell % of control in test [1] of 113%. The parasite % of control in test [1] is 89.2% (inactive). Besides, the percent of negative control (+Dex) in test [2] is 40% (active). Also, the z-score in test [2] is -5.96; in test [3] it was -1.12 (inactive); in test [4] it was 1.33 (inactive); in test [7] (setting [8]), -0.499 (inactive); in test [7] (setting [9]), -0.254. Also, the EGFP object count in test [5] came to 1.5. For the same compound, the EGFP/DsRed ratio in test [5] is 0.0335 (inactive). Moreover, in test [6], the fraction signal was -0.0075 (inactive).
`CN1CCC(n2cnc(-c3ccc(F)cc3)c2-c2ccnc(N)n2)CC1` showed a liver cell % of control in test [1] of 83.2%. In addition, in test [1], the parasite % of control was 168% (inactive). The percent of negative control (+Dex) in test [2] is 107% (inactive). In addition, the z-score in test [2] was 2.09; in test [3], 0.34 (inactive); in test [4], 3.77 (inactive); in test [7] (setting [8]), -0.312 (inactive); in test [7] (setting [9]), -0.31. Also, in test [5], the EGFP object count was 1.5. Besides, in test [5], the EGFP/DsRed ratio is 0.024 (inactive). In test [6], the fraction signal is -0.004 (inactive).
In test [1], `O=C1NC(=O)C(c2ccc(Cl)cc2)=C1Nc1ccc(Cl)c(C(=O)O)c1` gave a liver cell % of control of 104%. Further, in test [1], the parasite % of control is 127% (inactive). Besides, the percent of negative control (+Dex) in test [2] is 92% (inactive). Also, the z-score in test [2] is 0.785; in test [3] it was 0.035 (inactive); in test [4], 0.277 (inactive); in test [7] (setting [8]) it was -0.525 (inactive); in test [7] (setting [9]), -0.308. Also, the EGFP object count in test [5] stood at 4. Also, the EGFP/DsRed ratio in test [5] was 0.0822 (inactive). In addition, in test [6], the fraction signal was -0.003 (inactive).
The compound `COc1cc(Nc2ncc3c(C)nc(-c4cccc(C(F)(F)F)c4)n3n2)cc(OC)c1OC` yielded a liver cell % of control in test [1] of 91.6%. Also, the parasite % of control in test [1] is 120% (inactive). In addition, the percent of negative control (+Dex) in test [2] was 59.5% (inactive). Further, the z-score in test [2] is -3.31; in test [3], 0.325 (inactive); in test [4] it was -0.389 (inactive); in test [7] (setting [8]) it was 1.04 (inactive); in test [7] (setting [9]), 0.168. The EGFP object count in test [5] is 11. Also, the EGFP/DsRed ratio in test [5] was 0.172 (inactive). For the same compound, the fraction signal in test [6] was 0.005 (inactive).
Take `CC(C)COC(=O)c1ccc2[nH]c(O)c(C=Nc3ccc(S(N)(=O)=O)cc3)c2c1`: in test [1], the liver cell % of control was found to be 61%. Also, in test [1], the parasite % of control is 105% (inactive). The percent of negative control (+Dex) in test [2] is 108% (inactive). Also, the z-score in test [2] was 0.975; in test [3], 0.47 (inactive); in test [4], -1.9 (inactive); in test [7] (setting [8]) it was -0.896 (inactive); in test [7] (setting [9]) it was 0.112. Further, the EGFP object count in test [5] came to 3.5. Further, in test [5], the EGFP/DsRed ratio was 0.0968 (inactive). Also, the fraction signal in test [6] is -0.013 (inactive).
Turning to `COc1ccc(-c2cc(C3CNNC3c3ccccn3)ccn2)cc1` (centres undefined), the liver cell % of control in test [1] was 171%. Moreover, the parasite % of control in test [1] is 92.3% (inactive). Moreover, the percent of negative control (+Dex) in test [2] is 104% (inactive). Besides, the z-score was 1.42 in test [2]; -0.77 (inactive) in test [3]; 2.73 (inactive) in test [4]; -0.36 (inactive) in test [7] (setting [8]); -0.107 in test [7] (setting [9]). Moreover, in test [5], the EGFP object count turned out to be 3.5. For the same compound, the EGFP/DsRed ratio in test [5] was 0.0398 (inactive). Also, the fraction signal in test [6] is -0.0055 (inactive).
